# Test results published in PubChem BioAssay (NCATS).
# Results filed as inconclusive are left out. Unmarked numbers belong to inactive results. Calls of active or inactive are those of the source. Calls come from the whole dose curve; as a rule, active = well fitted cell-killing curve with a large enough effect; inconclusive = small, poorly fitted or top-dose-only effect, or effect the other way; inactive = no such curve, though single readings can be large or run the other way.
# Test: Quantitative High-Throughput drug screen in 47 multiple myeloma cell lines against the NCATS MIPE library collection: KMS12BM_JCRB cell viability assay (AID 1918971); note: nearly all actives have a fitted effect of over 35% in size
# Settings: KMS12BM myeloma viability, CellTiter-Glo ATP, 48 h; series mostly up to 45.8 µM; viability, % of DMSO: at the top concentration
# Source text: PI: Beverly A. Mock Ph.D.
# Laboratory of Cancer Biology and Genetics,
# Center for Cancer Research, National Cancer Institute,
# National Institute of Health, Bethesda, Maryland
# Drug resistance and disease progression are common in multiple myeloma (MM) patients, underscoring the need for new therapeutic combinations. […] We hypothesized that effective combinations would reduce MYC expression and enhance p16 activity. […] These preclinical data identify potentially useful drug combinations for evaluation in drug-resistant MM and reveal potential mechanisms of combined drug sensitivity.
# Described herein is the primary MIPE qHTS used to cherrypick compounds. Validated compounds were then further tested for potential synergistic activiy.
# [1] Peat TJ, Gaikwad SM, Dubois W, Gyabaah-Kessie N, Zhang S, Gorjifard S, Phyo Z, Andres M, Hughitt VK, Simpson RM, Miller MA, Girvin AT, Taylor A, Williams D, D'Antonio N, Zhang Y, Rajagopalan A, Flietner E, Wilson K, Zhang X, Shinn P, Klumpp-Thomas C, McKnight C, Itkin Z, Chen L, Kazandijian D, Zhang J, Michalowski AM, Simmons JK, Keats J, Thomas CJ, Mock BA. Drug combinations identified by high-throughput screening promote cell cycle transition and upregulate Smad pathways in myeloma. Cancer Lett. 2023 Aug 1;568:216284. doi: 10.1016/j.canlet.2023.216284. Epub 2023 Jun 24. PMID: 37356470; PMCID: PMC10408729.
# SEQUENCE No. (e.g., 1, 2, 3, etc.); […] (e.g., Cells, Incubation, Reagent, etc.); VALUE and DESCRIPTION.
# 1; Cells; 5 uL; white, solid bottom 1536-well Greiner assay plate.
# 2; Compounds; 23 nL; Kalypsis pin tool (Wako USA) equipped with a 1536-well pin head to transfer to the assay plates.
# 3; Incubation; 48 hours; 37C incubation.
# 4; Reagent;5uL; CellTiter Glo (Promega).
# 5; Detector; 425V; Luminescence; Viewlux PerkinElmer.
# NOTES (numbers refer to Sequence numbers above)
# 1. The cell-based screening methods employed in this study were like those previously published. Briefly, the corresponding myeloma cell lines were screened in 1,536-well plates with 500 cells, 5-uL per well for inhibition of cell viability (assessed by measuring ATP levels with CellTiterGlo).
# 2. NCATS MIPE 4.0 library of approved and investigational drugs were added using the Kalypsis pin tool. Wells treated with DMSO only for 100% viability and media only wells for 0% viability were used as controls.
# 3. The assay plates were covered and incubated for 48 hours in a 37C, 5% CO2 incubator with controlled humidity.
# 4. After 48 hours, CellTilter-GloTM luminescent substrate mix (Promega) reagent was added to the assay plate and plates we incubated for 5 min at room temperature.
# 5. Signal was measured as median relative luminescence units on a ViewLux (PerkinElmer) multiplate reader.
# [1] Heske CM, Davis MI, Baumgart JT, Wilson K, Gormally MV, Chen L, Zhang X, Ceribelli M, Duveau DY, Guha R, Ferrer M, Arnaldez FI, Ji J, Tran HL, Zhang Y, Mendoza A, Helman LJ, Thomas CJ. Matrix Screen Identifies Synergistic Combination of PARP Inhibitors and Nicotinamide Phosphoribosyltransferase (NAMPT) Inhibitors in Ewing Sarcoma. Clin Cancer Res. 2017 Dec 1;23(23):7301-7311. doi: 10.1158/1078-0432.CCR-17-1121. Epub 2017 Sep 12. PMID: 28899971; PMCID: PMC6636827.
# Potency is the fitted concentration of half-maximal effect.
Compound,Potency,"viability, % of DMSO [%]"
C=C(C)[C@H]1Cc2c(ccc3c2O[C@@H]2COc4cc(OC)c(OC)cc4[C@@H]2C3=O)O1,2.64 µM (active),–
COc1ccc(C(=O)c2c(C)n(CCN3CCOCC3)c3ccccc23)cc1,–,134
CNCC(O)c1ccc(O)cc1 (configuration not stated),–,117
COC[C@@H](NC(C)=O)C(=O)NCc1ccccc1,–,131
C[C@@H]1[C@@H](CC(C[C@H]2O[C@@H]3O[C@]4(C)CC[C@@H]5[C@H](C)CC[C@@H]([C@H]2C)[C@@]35OO4)C[S+](=O)([O-])c2ccc(COC(=O)N(C)C)cc2)O[C@@H]2O[C@]3(C)CC[C@H]4[C@H](C)CC[C@@H]1[C@@]24OO3 (some centres not stated),0.148 µM (active),–
COC[C@H]1OC(=O)c2coc3c2[C@@]1(C)C1=C(C3=O)C2CCC(=O)[C@@]2(C)C[C@H]1OC(C)=O (some centres not stated),10.5 µM (active),–
COC1(CS(=O)c2ccccc2)CCN(CCc2c[nH]c3ccc(F)cc23)CC1 (configuration not stated),–,111
COc1ccc(C(CN(C)C)C2(O)CCCCC2)cc1 (configuration not stated),–,101
CN(C)CCN(C)CCc1ccc(Cl)c(Cl)c1,–,135
Cc1cccc(C)c1NC(=O)CN1CCCC1=O,–,125
CC(O)(CS(=O)(=O)c1ccc(F)cc1)C(=O)Nc1ccc(C#N)c(C(F)(F)F)c1 (configuration not stated),23.5 µM (active),–
C[C@@H]1[C@@H](C(=O)C[C@H]2O[C@@H]3O[C@]4(C)CC[C@@H]5[C@H](C)CC[C@@H]([C@H]2C)[C@@]35OO4)O[C@@H]2O[C@]3(C)CC[C@H]4[C@H](C)CC[C@@H]1[C@@]24OO3,0.372 µM (active),–
CN(C)CCc1ccc(O)cc1,–,127
Cc1sc2c(c1C)C(c1ccc(Cl)cc1)=N[C@@H](CC(=O)OC(C)(C)C)c1nnc(C)n1-2,0.187 µM (active),–
Cn1cc(C2=C(c3cn(C4CCN(Cc5ccccn5)CC4)c4ccccc34)C(=O)NC2=O)c2ccccc21,23.5 µM (active),–
N[C@@H](Cc1ccc(N(CCCl)CCCl)cc1)C(=O)O,16.6 µM (active),–
COc1ccc2c(c1OC)CN1CCc3cc4c(cc3C1C2)OCO4 (configuration not stated),18.7 µM (active),–
NCC1(CC(=O)O)CCCCC1,–,141
Fc1ccc(C(OCCN2CCN(CCCc3ccccc3)CC2)c2ccc(F)cc2)cc1,14.8 µM (active),–
Cn1c(CCCC(=O)O)nc2cc(N(CCCl)CCCl)ccc21,7.43 µM (active),–
C[C@@H]1O[C@@H](O[C@H]2C[C@@H](O)[C@]3(CO)[C@H]4[C@H](O)C[C@]5(C)[C@@H](C6=CC(=O)OC6)CC[C@]5(O)[C@@H]4CC[C@]3(O)C2)[C@H](O)[C@H](O)[C@H]1O,0.0662 µM (active),–
CN(C)[C@@H]1C(=O)C(C(N)=O)=C(O)[C@@]2(O)C(=O)C3=C(O)c4c(O)cccc4[C@@](C)(O)[C@H]3C[C@@H]12,4.18 µM (active),–
